Reference: PubChem BioAssay (NCI)
This is part of a sample that, as a whole, favours compounds with a hit. Of some 79,000 tested, about 15% had one in any assay. Unmarked numbers belong to inactive results. The source made the active and inactive calls. Cut-off read from the data, not from the text of the source: active = growth inhibition above about 70%; inactive = the rest.

Assays:
[1] = NCI Yeast Anticancer Drug Screen. Data for the rad50 strain (AID 155);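 note: 0% = growth of vehicle-only cultures of the same strain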; details: S. cerevisiae rad50 strain growth inhibition; at 50.0 µM; stronger effect = higher value
Outline: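 Cells are treated with compound, grown, and their growth is then scored against vehicle-only cultures of the same repair-deficient yeast strain.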

[2] = NCI Yeast Anticancer Drug Screen. Data for the mec2-1 strain (AID 157); details: S. cerevisiae mec2-1 strain, at 50.0 µM, stronger effect = higher value
Outline: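 Readout is yeast growth inhibition, normalised to vehicle-treated controls, in the mec2-1 strain exposed to compound.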

[3] = NCI Yeast Anticancer Drug Screen. Data for the sgs1 mgt1 strain (AID 161);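 note: 0% = growth of cultures given vehicle only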; details: S. cerevisiae sgs1 mgt1 strain, at 50.0 µM, stronger effect = higher value
Outline: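 Percent growth inhibition was derived by comparing compound-exposed mutant yeast with vehicle-exposed cultures. The strain carries alterations in DNA damage repair.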

[4] = NCI Yeast Anticancer Drug Screen. Data for the cln2 rad14 strain (AID 165);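 note: 0% = growth equal to vehicle treated cultures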; details: S. cerevisiae cln2 rad14 strain, at 50.0 µM, stronger effect = higher value
Outline: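 Relative to vehicle controls, growth inhibition of compound-treated cln2 rad14 yeast was recorded.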

[5] = NCI Yeast Anticancer Drug Screen. Data for the bub3 strain (AID 167); details: S. cerevisiae bub3 mutant strain, at 50.0 µM, stronger effect = higher value
Outline: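 Part of a panel of yeast mutants defective in DNA damage repair or cell cycle regulation. Each strain is grown with compound, and inhibition is calculated relative to solvent-treated cultures.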

[6] = NCI Yeast Anticancer Drug Screen. Data for the mlh1 rad18 strain (AID 175); details: S. cerevisiae mlh1 rad18 strain growth inhibition; at 50.0 µM; stronger effect = higher value
Outline: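 Test agents were incubated with a yeast strain of defined genotype (DNA damage repair defect). Inhibition of growth was derived by comparison with vehicle-exposed cultures.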

Structure (SMILES)	growth inhibition [1]	growth inhibition [2]	growth inhibition [3]	growth inhibition [4]	growth inhibition [5]	growth inhibition [6]
COC(=O)CCCCCCCCCCC1C=CCC1 (stereo unspecified)	-3.5%	-23%	11.4%	9.8%	-3.45%	0.5%
Cc1nc([N+](=O)[O-])cn1CC(=N)N	-23%	-28.8%	-16.1%	-5.15%	-25.6%	-38.7%
CCOC(=O)/C(C#N)=C/N=c1ccccn1C	5.1%	-7.95%	-1.3%	-25.1%	-6.6%	-4.5%
O=C(O)COc1ccccc1/C=C1/SC(=S)N(c2ccccc2)C1=O	-1.4%	-10.8%	-7.25%	-41.5%	0.55%	1.1%
CCCCNCC(=O)O[C@]1(CC)C(=O)OCc2c1cc1n(c2=O)Cc2cc3ccccc3nc2-1	78% (active)	66.8%	49.5%	28.8%	40.2%	62.2%
C=C1C(C(=O)O)C1C(=O)O (stereo unspecified)	4.2%	-11.8%	20.4%	3.6%	2.9%	-2.25%
COc1cc(C2SCC(=O)N2c2ccc(-n3c(-c4ccccc4)nc4ccccc4c3=O)cc2)cc(OC)c1OC (stereo unspecified)	-17.3%	-8.85%	-4.4%	-7.8%	8.05%	4.5%
N#C/C(=N\NC(=O)c1ccncc1)c1ccc(Cl)cc1	-3%	3.6%	3.75%	-30.2%	-9.75%	4.65%
COc1ccc(C2ON(c3ccccn3)CC=C2C)cc1 (stereo unspecified)	12.4%	-9.25%	12.6%	12.2%	-2.45%	6.55%
O=[N+]([O-])c1cc(F)ccc1-c1ccc(F)cc1	2.35%	-4.85%	0.7%	-20.7%	2.8%	20.4%
COCCOC(=O)c1ccccc1Cl	23.7%	15.6%	16.3%	8.8%	7.1%	22.4%
Brc1cc(Br)c(-c2c(Br)cc(Br)cc2Br)c(Br)c1	-20.8%	-30.2%	-16.1%	4.2%	-7.5%	-15.7%
CCN(CC)C(=O)C1(C)NS(=O)(=O)c2ccccc2C1=O (stereo unspecified)	-7.05%	10.1%	-4.15%	-31.9%	-10.8%	-9.45%
O=C(c1ccc(CSc2ccc(Cl)cc2)o1)N1CCOCC1	23.9%	12%	45.5%	24.2%	32.6%	26.6%
CC(C)=CCC/C(C)=C/COC(=O)N(c1ccccc1)c1ccccc1	5.95%	-0.1%	3.9%	-47%	3.6%	-1.15%
O=C1CN(c2ccccc2)C(=O)CN1/N=C/c1ccc(O)c(O)c1	-35.2%	8.75%	-3.25%	12.7%	-2.55%	-11.2%
CC(C)N(C(=O)C12C3C4C5(C#N)C3C1(C#N)C5C42C#N)C(C)C (stereo unspecified)	-10.4%	-9.9%	-21.8%	1.5%	-0.7%	-27.4%
CC(C)(C)OC(=O)NC(Cc1ccccc1)C(=O)OCN1C(=O)C2C3C=CC(C2C1=O)C1C2C(=O)N(COC(=O)C(Cc4ccccc4)NC(=O)OC(C)(C)C)C(=O)C2C31 (stereo unspecified)	26.8%	-4.1%	-0.5%	-6.55%	8.25%	20.4%
Cc1cc(C)c(C)c(CC(C)(CI)CI)c1C	20.3%	-13.2%	-4.7%	0.65%	-8.05%	-3.6%
O=P(OC1=NCCN1Cc1ccccc1)(OC1=NCCN1Cc1ccccc1)N1CC1	16.9%	5.6%	21.7%	32.4%	3.75%	-6.2%
O=[N+]([O-])c1ccc(-c2csc(NCC3CCCO3)n2)cc1 (stereo unspecified)	24.3%	-10.6%	49.9%	21.1%	21.6%	17.9%
O=C(O)c1[nH]c2ccccc2c(=O)c1-c1ccccc1	11.7%	-31.5%	0.95%	-14.3%	1.05%	-19.4%
CCCC(O)C(C)C(O)CC (stereo unspecified)	-9.85%	-30.4%	-22.2%	-3.45%	1.4%	-1.45%

Structure (SMILES)	growth inhibition [1]	growth inhibition [2]	growth inhibition [3]	growth inhibition [4]	growth inhibition [5]	growth inhibition [6]
Cc1ccc(S(=O)CC(Cl)c2ccccc2)cc1 (stereo unspecified)	-26.6%	4.2%	13.2%	56%	14.3%	21.1%
NC(CCCCC1CCCCC1)C(=O)O (stereo unspecified)	-5.75%	-29.4%	-18.1%	-37.4%	-28.4%	-2.95%
Cc1ccc(C(=O)N2CCCCC2)cc1N=NN(C)C	0.05%	-25.5%	-25.6%	14.3%	-17.6%	-21.1%
CNc1c(F)cc(C(=O)O)cc1F	-8.35%	4.5%	-0.25%	-16.4%	-32.6%	2.15%
O=C(O)c1cccc2c1C(=O)c1c(O)cccc1C2=O	35.9%	19.9%	42.4%	25.9%	13.2%	30.2%
CCN(CC)CC(OC(C)=O)c1ccc2ccc3ccc(O)cc3c2c1 (stereo unspecified)	15.9%	7.85%	-7.55%	-5.55%	-3.25%	19.1%
O=C(NCCN1CCNCC1)c1ccc(Cl)cc1	26.9%	40%	30.8%	63%	33.6%	40.2%
COc1ccc2c(c1)[n+](=O)c(C(=O)C/C(=N/OCCCc1ccccc1)C(=O)NC13CC4CC(CC(C4)C1)C3)c(C)n2[O-]	-1.3%	-3.2%	-19.4%	17.1%	3.85%	-4.6%
N#C/C(=C\c1ccccc1)c1ccc(F)cc1F	33.2%	30.6%	6.15%	6.55%	6.55%	9.7%
C[N+](C)(C)CC(=O)N/N=C(/Cc1nc2c3c(ccc2[nH]c1=O)C(=O)c1ccccc1C3=O)C(=O)Nc1ccc(Cl)c(Cl)c1	1.05%	-6.8%	-7.8%	18.8%	7.5%	30.9%
c1ccc(-c2nc3n(n2)CCC(c2ccccc2)S3)cc1 (stereo unspecified)	-7.95%	-18.1%	-15.5%	3.9%	6.1%	-8.75%
Cc1ccc(Nc2nc(C)c(C(=O)CC(=O)C(=O)Nc3c(C)cccc3C(C)(C)C)s2)cc1	14.2%	-17.6%	-0.4%	-19.2%	-1.05%	2.85%
C1CCCCCC2=C(CCCC1)CCCO2	7.4%	-7.5%	2.35%	-19.3%	10.2%	0.2%
CN(C=O)c1cccc(C(=O)O)c1	4.05%	-1.2%	-3.95%	-29.5%	-2.35%	7.45%
Nc1nc(Cl)c2nc(Cl)n(C3OC(CO)C(O)C3O)c2n1 (stereo unspecified)	-7.1%	1.75%	-8.7%	-16%	4.5%	-4.25%
O=C(O)CCCSc1ccc2ccccc2c1	48.5%	3.75%	45.6%	24.9%	4.55%	38.3%
CC1(C)OC2C(CO)OC(n3ccc(N)nc3=O)C2O1 (stereo unspecified)	-33%	-12%	2.15%	-29.9%	10.6%	-1.75%
CCC(CC)C(=O)NC(=O)NC(N)=O	2.7%	1.4%	3.35%	-4.7%	6.55%	-3.55%
O=C1CCC([N+](=O)[O-])C(c2ccccc2Cl)N1 (stereo unspecified)	10.7%	-15.9%	20.1%	-0.9%	29.7%	20.5%
OCCNCc1cccc(-c2ccccc2)c1O	24.6%	3%	15.9%	-18.8%	8.2%	16.9%
CCc1n[nH]c(=O)n1/N=C/c1ccc(C)cc1	-0.2%	-3.3%	-4.85%	-0.3%	3.8%	-2.25%
Cc1ccc(-c2cs/c(=N\N=C3/CSC(=O)N3Cc3ccccc3)n2-c2cccc(C)c2)cc1	24.4%	1.2%	-11.2%	-4.3%	4.1%	22.2%
CCCC1=C(OC)C(=O)c2c(C)cc(Cl)nc2C1=O	48.5%	48.2%	86.2% (active)	78.8% (active)	87.5% (active)	38.9%
